Assay results from PubChem BioAssay (NCATS).
Several values for one entry are separate records, joined by “and”; a condition that tells them apart may be missing. Identical values can stand only once. Inconclusive results are not listed. Activity calls are given as the source filed them. Unless noted, the call rests on the fitted dose curve; in most records, active means well fitted inhibition curve with a large enough effect; inconclusive means small, poorly fitted or top-dose-only effect; inactive means flat fitted curve, though single readings scatter.

Assays:
[1] = Drug repurposing screens with cells derived from glioblastoma tumor samples (AID 1345199); details: GBM patient neurospheres viability, ATP luminescence, 48 h; further: nearly all actives have a fitted effect of over 40% in size; further: potency means the concentration at half of the fitted maximal effect; on activity, negative = cell killing: on the % scale 0 is the no-effect control and ±100 the full control effect
Procedure, shortened: (§1)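 Four patient lines of CD133+ GBM neurospheres were screened at several concentrations; hits were retested in those lines plus three slower-growing GBM lines, using 48-hour treatment and ATP-based viability.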

astro = control astrocytes; experiment: as above; details: viability, ATP luminescence, 48 h; series mostly up to 45.9 µM
Procedure, shortened: as §1

[2] = qHTS assay for small molecule activators of the human pregnane X receptor (PXR) signaling pathway (AID 720659; call rule not given here; further: 0% is about no effect); details: DPX-2 HepG2 CYP3A4-luciferase, 24 h; series mostly up to 92.3 µM
[3] = molecular target: Nuclear receptor subfamily 1 group I member 2 (Rattus norvegicus) (UniProt Q9R1A7); experiment: qHTS assay for small molecule activators of the rat pregnane X receptor (rPXR) signaling pathway (AID 651751; call rule not given here; further: 0% is about no effect); details: rPXR reporter cells, luciferase (One-Glo), 24 h
[4] = at 45.9 µM (top of the series), tumour line B
[5] = at 45.9 µM (top of the series), tumour line D
[6] = at 46.1 µM (top of the series), tumour line C
[7] = at 20 µM (top of the series), tumour line C
[8] = at 46 µM (top of the series), tumour line A

Sequence of Nuclear receptor subfamily 1 group I member 2 (Rattus norvegicus) (Q9R1A7 whole entry, looked up): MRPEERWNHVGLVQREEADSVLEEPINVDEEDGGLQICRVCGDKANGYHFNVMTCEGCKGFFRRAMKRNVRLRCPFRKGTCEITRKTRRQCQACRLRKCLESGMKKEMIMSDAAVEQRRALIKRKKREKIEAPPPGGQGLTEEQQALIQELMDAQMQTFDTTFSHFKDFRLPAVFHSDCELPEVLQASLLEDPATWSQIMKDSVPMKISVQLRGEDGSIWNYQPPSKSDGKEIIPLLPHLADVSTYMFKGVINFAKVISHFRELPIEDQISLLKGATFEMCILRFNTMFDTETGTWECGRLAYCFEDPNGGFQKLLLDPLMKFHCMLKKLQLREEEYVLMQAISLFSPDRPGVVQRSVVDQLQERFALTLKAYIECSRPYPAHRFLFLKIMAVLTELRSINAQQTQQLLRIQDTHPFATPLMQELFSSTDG

[O-][N+](=Nc1ccccc1)c1ccccc1
inactive: activity, negative = cell killing [1, 4] -12.7% | activity, negative = cell killing [1, 5] -9.27% | activity, negative = cell killing [1, 6] -6.88% | Potency (astro) | outcome [2]

CC(C)(C)NC[C@H](O)COc1ccccc1C1CCCC1
active: Potency ([1]; tumour line A) 4.47 µM | Potency ([1]; tumour line D) 12.6 µM
inactive: activity, negative = cell killing [1, 7] 19% | Potency (astro)

CCc1cn([C@H]2C[C@H](O)[C@@H](CO)O2)c(=O)[nH]c1=O
inactive: activity, negative = cell killing [1, 4] -28.6% | activity, negative = cell killing [1, 5] -5.04% | activity, negative = cell killing [1, 8] -8.93% | Potency (astro)

CC(=O)N[C@@H](C=O)[C@@H](O)[C@H](O)[C@H](O)CO
inactive: activity, negative = cell killing [1, 4] -6.52% | activity, negative = cell killing [1, 5] -3.57% | activity, negative = cell killing [1, 6] -2.77% | Potency (astro)

COc1ccc(-c2noc(CC(=O)O)c2-c2ccc(OC)cc2)cc1
inactive: activity, negative = cell killing [1, 4] -13.4% | activity, negative = cell killing [1, 5] -6.66% | activity, negative = cell killing [1, 6] -18% | Potency (astro)

CC1=C[C@H](O)CC(C)(C)[C@H]1/C=C/C(C)=C/C=C/C(C)=C/C=C/C=C(C)/C=C/C=C(C)/C=C/C1=C(C)C[C@@H](O)CC1(C)C
inactive: activity, negative = cell killing [1, 4] -18.9% | activity, negative = cell killing [1, 5] -21.1% | activity, negative = cell killing [1, 6] -27.4% | Potency (astro)

CO/N=C(/C(=O)N[C@@H]1C(=O)N2C(C(=O)O)=C(COC(N)=O)CS[C@H]12)c1ccco1
inactive: activity, negative = cell killing [1, 4] 3.13% and -9.26% | activity, negative = cell killing [1, 5] -9.35% and -16.7% | activity, negative = cell killing [1, 6] 6.13% and -0.48% | Potency (astro) | max response [3] -2.68% | outcome [2]

OCCOCCOCCO
inactive: activity, negative = cell killing [1, 4] -6.55% | activity, negative = cell killing [1, 5] -3.68% | activity, negative = cell killing [1, 6] 4.43% | Potency (astro) | max response [3] 0.109% and -2.24%

COC(=O)CC[C@H](N)C(=O)O
inactive: activity, negative = cell killing [1, 4] -13.7% | activity, negative = cell killing [1, 5] -12.9% | Potency (astro)

O=C1N=C2SCCN2C(=O)C1Cc1ccc(Cl)cc1 (centres undefined)
inactive: activity, negative = cell killing [1, 4] -17.4% | activity, negative = cell killing [1, 5] -11.7% | activity, negative = cell killing [1, 6] -2.54% | Potency (astro)

CO[C@@H]1[C@H](OC(=O)/C=C/C=C/C=C/C=C/C(=O)O)CC[C@]2(CO2)[C@H]1[C@@]1(C)O[C@@H]1CC=C(C)C
inactive: activity, negative = cell killing [1, 4] 2.14% | activity, negative = cell killing [1, 5] -9.21% | activity, negative = cell killing [1, 6] 4.82% | Potency (astro) | max response [3] -5.29% | outcome [2]

CCCCCCCCCCCCCCCCCCOCC(COP(=O)([O-])OCC[N+](C)(C)C)OC (centres undefined)
inactive: activity, negative = cell killing [1, 5] -24.7% | activity, negative = cell killing [1, 6] -1.43% | Potency (astro)
active: Potency ([1]; tumour line A) 35.5 µM

Cc1ncc(COP(=O)(O)O)c(CN)c1O
inactive: activity, negative = cell killing [1, 4] -10.4% | activity, negative = cell killing [1, 5] -17.3% | activity, negative = cell killing [1, 6] -23.4% | Potency (astro)

CC12CCC(C1)C(C)(C)C2=O (centres undefined)
inactive: activity, negative = cell killing [1, 4] -4.04% | activity, negative = cell killing [1, 5] -4.98% | activity, negative = cell killing [1, 6] 19.6% | Potency (astro)

CCOc1ccc(NC(=S)Nc2ccc(OCC)cc2)cc1
inactive: activity, negative = cell killing [1, 4] -13.1% | activity, negative = cell killing [1, 5] -11.1% | activity, negative = cell killing [1, 6] -27.8% | Potency (astro)

C#C[C@]1(O)CC[C@H]2[C@@H]3CCC4=C(CCC(=O)C4)[C@H]3CC[C@@]21C
inactive: activity, negative = cell killing [1, 7] -4.47% | activity, negative = cell killing ([1]; at 21.2 µM (top of the series), tumour line B) -8.06% | activity, negative = cell killing ([1]; at 21.2 µM (top of the series), tumour line D) -3.97% | Potency (astro)

ClC(Cl)Cl
inactive: activity, negative = cell killing [1, 4] 0.236% | activity, negative = cell killing [1, 5] -13.8% | activity, negative = cell killing [1, 6] -5.54% | Potency (astro) | max response [3] -6.93% | outcome [2]

C=CC(C)(O)CC/C=C(\C)CCC=C(C)C (centres undefined)
inactive: activity, negative = cell killing [1, 4] -7.36% | activity, negative = cell killing [1, 5] -9.56% | activity, negative = cell killing [1, 8] -15.8% | Potency (astro) | max response [3] 14.8%

Oc1cccc(O)c1O
inactive: activity, negative = cell killing [1, 4] -15.1% | activity, negative = cell killing [1, 5] 2.75% | activity, negative = cell killing [1, 6] 15.2% | Potency (astro) | max response [3] -3.92% | outcome [2]

CC(C)(C)CC(C)(C)c1ccc(OCCO)cc1
active: Potency ([1]; tumour line D) 10 µM | Potency (astro) 35.5 µM
inactive: activity, negative = cell killing [1, 4] -26.2% | activity, negative = cell killing [1, 6] -20.5% | max response [3] -14.4%

OC[C@H]1O[C@@H]2O[C@H]3[C@H](O)[C@@H](O)[C@@H](O[C@H]4[C@H](O)[C@@H](O)[C@@H](O[C@H]5[C@H](O)[C@@H](O)[C@@H](O[C@H]6[C@H](O)[C@@H](O)[C@@H](O[C@H]7[C@H](O)[C@@H](O)[C@@H](O[C@H]1[C@H](O)[C@H]2O)O[C@@H]7CO)O[C@@H]6CO)O[C@@H]5CO)O[C@@H]4CO)O[C@@H]3CO
inactive: activity, negative = cell killing [1, 4] -13.8% | activity, negative = cell killing [1, 5] -5.74% | activity, negative = cell killing [1, 6] -2.87% | max response [3] 1.3% and 2.85% | outcome [2]

O=C(OC[C@H]1O[C@](O)(COC(=O)c2cccnc2)[C@@H](OC(=O)c2cccnc2)[C@@H]1OC(=O)c1cccnc1)c1cccnc1
inactive: activity, negative = cell killing [1, 4] -19% | activity, negative = cell killing [1, 5] -0.117% | activity, negative = cell killing [1, 6] -25.9% | Potency (astro)

CC(C)C[C@@H](NC(=O)[C@@H](O)[C@H](N)Cc1ccccc1)C(=O)O
inactive: activity, negative = cell killing [1, 4] -12.5% | activity, negative = cell killing [1, 5] -2.21% | activity, negative = cell killing [1, 6] -22.2% | Potency (astro)
